Rows were chosen to be rich in hits. Some 11% of all compounds tested hit in one or more screens of this group.
HSD17B inh: blocks hydroxysteroid 17-beta dehydrogenase activity; actives 7.6% (n = 75,000); Potency, µM (highest dose often 57.1 µM), hits mostly inhibitors; Q99714; AID 893; recombinant HSD17B10, NADH fluorescence kinetic;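 also: the protocol describes HADH2 (HSD17B10) and not the HSD17B4 of the title; nearly all actives have a fitted effect of over 70% in size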
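Enzyme plus compound, 15 min room temperature; substrate mix added (NAD+ 1 mM, beta-hydroxybutyryl-CoA 90 uM final); plates read kinetically for NADH fluorescence. HADH2 was His-tagged, E. coli-derived, 20 nM.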
Bst PK mod: pyruvate kinase (B. stearothermophilus) modulation. purified pyruvate kinase, luminescence ATP production; ribose 5-phosphate activator present at AC10. Potency, µM. actives 1.2% (n = 51,000). AID 361; in the data active = potency below about 11 µM; inconclusive = mostly about 12 µM to 25 µM;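 the screen sought inhibitors and activators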
Luciferase inh: firefly luciferase inhibition. P08659. purified firefly luciferase, luminescence, 8 min. Potency, µM (series often up to 57.1 µM), actives largely listed as inhibitors. actives 2.2% (n = 72,000); also: nearly all actives have a fitted effect of over 40% in size
Target sequence (P08659 whole entry, looked up): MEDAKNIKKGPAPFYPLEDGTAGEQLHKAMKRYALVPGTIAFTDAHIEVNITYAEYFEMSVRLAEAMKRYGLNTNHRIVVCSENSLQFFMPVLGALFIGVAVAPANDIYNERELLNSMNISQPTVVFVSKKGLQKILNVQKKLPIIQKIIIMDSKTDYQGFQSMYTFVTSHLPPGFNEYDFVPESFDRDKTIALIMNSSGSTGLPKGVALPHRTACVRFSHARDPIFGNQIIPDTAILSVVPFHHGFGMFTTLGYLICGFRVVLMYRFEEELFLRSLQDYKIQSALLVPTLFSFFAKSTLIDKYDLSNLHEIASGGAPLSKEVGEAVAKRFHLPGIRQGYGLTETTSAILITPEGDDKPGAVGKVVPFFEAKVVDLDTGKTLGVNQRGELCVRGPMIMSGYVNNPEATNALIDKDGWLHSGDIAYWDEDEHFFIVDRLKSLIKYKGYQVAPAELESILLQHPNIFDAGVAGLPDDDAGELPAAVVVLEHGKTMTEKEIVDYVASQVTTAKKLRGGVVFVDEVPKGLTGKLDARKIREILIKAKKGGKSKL
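Compounds were tested as concentration series (qHTS) against purified P. pyralis luciferase with luciferin and 10 uM ATP in 50 mM imidazole pH 7.2, 50 mM KCl, 7 mM MgCl2, 0.01% Tween 20, 0.05% BSA. Luminescence was read after 8 min at ambient temperature.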
ERK AVP inh: inhibitors of vasopressin-stimulated ERK signaling pathway | HEK293-V1b, vasopressin-stimulated pERK AlphaScreen | Potency, µM (titrated, usually from 57.5 µM), hits mostly inhibitors | actives 0.99% (n = 72,000) | AID 995; also: nearly all actives have a fitted effect of over 55% in size
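HEK293 cells stably expressing V1b receptor, preincubated 30 min at 37 °C with compound, then stimulated 5 min with 25 nM vasopressin. Phospho-ERK by AlphaScreen SureFire after 5 h RT; normalized to DMSO and vasopressin; AC50 by Hill fit.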
ALOX15 inhib: blocks human 15-lipoxygenase activity; actives 1.4% (n = 74,000); Potency, µM (top dose mostly 57.1 µM), usual class: inhibitors; P16050; purified 15hLO-1, xylenol orange hydroperoxide absorbance; also: nearly all actives have a fitted effect of over 55% in size
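40 nM 15hLO-1 + cpd, 15 min RT; start w/ 50 uM AA (final), 6 min RT; stop/detect w/ 200 uM XO + 300 uM Fe(II) in 50 mM H2SO4, 30 min; A573/A405. Buffer 25 mM Hepes pH 7.5, 0.01% Triton X-100. No-enzyme wells as negative control.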
HADH2 inhib: HADH2 (human) dehydrogenase inhibition. recombinant HADH2, NADH fluorescence, beta-hydroxybutyryl-CoA. Potency, µM (series often up to 57.1 µM), hits mostly inhibitors. actives 3.4% (n = 73,000); also: nearly all actives have a fitted effect of over 60% in size
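Activity measured as NADH fluorescence gain (360/450 nm), taken as the change between first and last reads of a 4-min kinetic run. Conditions: pH 9.0 Tris buffer, 20 nM E. coli-expressed His-tagged enzyme, 1 mM NAD+, 90 uM beta-hydroxybutyryl-CoA; 15-min compound preincubation.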
Numbers stand for hits; [ ] = dose if it differs, or a comment. Unless noted, calls follow the shape of the dose curve; as a rule, active = well fitted curve in the direction sought with a large enough effect; inconclusive = small, poorly fitted or top-dose-only effect, or another doubt; inactive = no such curve, though single readings can be large; an effect the other way counts as inactive or inconclusive.

Results for CCOC(=O)N1CCC(N2C(=O)c3ccccc3C2Nc2ccc3c(C)cc(=O)oc3c2)CC1 (stereo not given) ?
HSD17B inh: 3.2µM; Luciferase inh: inactive; ERK AVP inh: inactive; ALOX15 inhib: inactive; HADH2 inhib: inactive

What do the screens show for `O=c1c2c3nc4ccccc4nc3n(CCN3CCOCC3)c2ncn1CCN1CCOCC1`?
HSD17B inh: inconclusive; Bst PK mod: inactive; Luciferase inh: inactive; ERK AVP inh: inactive; ALOX15 inhib: inactive; HADH2 inhib: inactive

How did CCNc1ncc2nc(C)c(=O)n(-c3ccc(OC)cc3)c2n1 do in these assays?
HSD17B inh: inconclusive; Luciferase inh: inactive[11.4 µM]; ERK AVP inh: inconclusive; ALOX15 inhib: inactive; HADH2 inhib: inactive

How did O=C(O)CC[C@]1(C(=O)O)CCC(=O)c2ccccc21 do in these assays?
HSD17B inh: inactive[11.4 µM]; Luciferase inh: inactive[11.4 µM]; ERK AVP inh: inactive[11.5 µM]; ALOX15 inhib: inactive[11.4 µM]; HADH2 inhib: inactive[11.4 µM]

What do the screens show for `CCNc1ncc2nc(-c3ccc(Cl)cc3)c(=O)n(C)c2n1`?
HSD17B inh: inactive; Luciferase inh: inactive[11.4 µM]; ERK AVP inh: inactive; ALOX15 inhib: inactive; HADH2 inhib: inactive

How did Cc1cc(C(=O)N2CCN(c3ncccn3)CC2)cs1 do in these assays?
HSD17B inh: inactive; Bst PK mod: inactive; Luciferase inh: inactive; ERK AVP inh: inactive; ALOX15 inhib: inactive; HADH2 inhib: inactive

What do the screens show for `O=C(CSc1cccc[n+]1[O-])c1cc2ccccc2o1`?
HSD17B inh: inactive; Bst PK mod: inactive; Luciferase inh: inactive; ERK AVP inh: inactive; ALOX15 inhib: inactive; HADH2 inhib: 20µM

Results for Cn1cccc1C(=O)N1CCC2(CCCN(C(=O)Nc3ccccc3)C2)CC1 ?
HSD17B inh: inactive; Luciferase inh: inactive[11.4 µM]; ERK AVP inh: inactive; ALOX15 inhib: inactive; HADH2 inhib: inactive

Results for CN(C)S(=O)(=O)c1cccc(C(=O)NCCc2ccccc2)c1 ?
HSD17B inh: inactive; Bst PK mod: inactive; Luciferase inh: 13µM; ERK AVP inh: inactive; ALOX15 inhib: inactive; HADH2 inhib: inactive

How did Cc1ccc2c(n1)sc1c(N)ncnc12 do in these assays?
HSD17B inh: 32µM; Bst PK mod: inconclusive; Luciferase inh: inactive; ERK AVP inh: inactive; ALOX15 inhib: inactive; HADH2 inhib: inactive

What do the screens show for `Cc1ccc(S(=O)(=O)c2c(N)n(CCN3CCOCC3)c3nc4ccccc4nc23)cc1C`?
HSD17B inh: 32µM; Bst PK mod: inactive; Luciferase inh: inactive; ERK AVP inh: inactive; ALOX15 inhib: inconclusive; HADH2 inhib: inactive

How did O=C(O)CCc1ccc(-c2ccc(F)cc2)n1CCC(=O)O do in these assays?
HSD17B inh: inconclusive; Bst PK mod: inactive; Luciferase inh: inactive; ERK AVP inh: inactive; ALOX15 inhib: inactive; HADH2 inhib: inconclusive

What do the screens show for `CC(=O)OC[C@@H]1O[C@H](C/C=N\OC[C@@H](C)[C@H](OCc2ccccc2)C(C)C)C=C[C@@H]1OC(C)=O`?
HSD17B inh: inactive[11.4 µM]; Luciferase inh: inactive[11.4 µM]; ERK AVP inh: inactive[11.5 µM]; ALOX15 inhib: inactive[11.4 µM]; HADH2 inhib: inactive[11.4 µM]

Results for C/C=C/C1Oc2ccc(OC)cc2N2C(=O)C(C)C(OCOC)C12 (stereo not given) ?
HSD17B inh: inactive[11.4 µM]; ERK AVP inh: inactive[11.5 µM]; ALOX15 inhib: inactive[11.4 µM]; HADH2 inhib: inactive[11.4 µM]

How did COc1ccccc1Nc1cc(C(=O)NCCCN2CCOCC2)c2ccccc2n1 do in these assays?
HSD17B inh: inactive; Luciferase inh: inactive; ERK AVP inh: inactive; ALOX15 inhib: inactive; HADH2 inhib: inactive

What do the screens show for `Nc1nnc(-c2ccccc2Cl)s1`?
HSD17B inh: inconclusive; Luciferase inh: inactive; ERK AVP inh: inactive; ALOX15 inhib: inactive; HADH2 inhib: inconclusive

What do the screens show for `COc1cc2ccccc2cc1C(=O)Nc1ccccc1N1CCN(S(C)(=O)=O)CC1`?
HSD17B inh: 25µM; Bst PK mod: inactive; Luciferase inh: inactive; ERK AVP inh: inactive; ALOX15 inhib: inactive; HADH2 inhib: inconclusive

How did Cc1cccn2c(=O)c3cc(C(=O)NCCCN4CCOCC4)n(C)c3nc12 do in these assays?
HSD17B inh: 15.8µM; Luciferase inh: inactive; ALOX15 inhib: inactive; HADH2 inhib: inactive

Results for Cc1ccc(OCc2nc(C#N)c(NCc3ccco3)o2)cc1 ?
HSD17B inh: inactive; Bst PK mod: inactive; Luciferase inh: inactive; ERK AVP inh: inactive; ALOX15 inhib: inactive; HADH2 inhib: inactive

Source: PubChem BioAssay (National Center for Advancing Translational Sciences (NCATS))
